Assay outcomes from PubChem.
Pf Dd2 inh: blocks in vitro growth of P. falciparum Dd2 | P. falciparum Dd2 growth, SYBR Green, 72 h | Potency, µM (titrated, usually from 28.9 µM), inactives show at the highest dose activity, negative = inhibition, usual class: inhibitors | 120,000 tested, 4.3% active; active = well fitted inhibition curve with a large enough effect;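 also: plate controls were DMSO vehicle for no effect and reference drug for full effect; nearly all actives have a fitted effect of over 65% in size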
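Infected erythrocytes (Dd2, 0.3% parasitemia, 2.5% hematocrit final) are added to compound in RPMI-1640/Albumax II medium, grown 72 h at 37C in low oxygen, then lysed with saponin/Triton-X containing SYBR Green and read by fluorescence.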
Numbers without * were called inactive; i = inactive; [ ] = dose if it differs, or a comment. The full list was thinned out, with hits kept by preference. Potency is read from the fitted curve at half-maximal effect.

SMILES	Pf Dd2 inh
COCCC1(C(=O)O)CCCN(C(=O)N2CCN(C)CC2)C1 (stereo not drawn)	-11%
CC(C)C(=O)N1CCC(O)(c2csc(CN3CCN(C)CC3)n2)CC1	12%[44.1 µM]
CSc1ccc(-c2ccc3c(c2)C(=O)N2CCN(C(=O)CCC(=O)O)C[C@H]2C(=O)N3)cc1	42%
Cn1c(CN2CCN(CCN3CCOCC3)CC2)nnc1C1CC(N)C1 (stereo not drawn)	-3%
Cc1cccc(S(=O)(=O)c2cn(C)c3cc(N4CCC(C)CC4)c(F)cc3c2=O)c1	29%
CCCNC(=O)NC[C@@H]1C=C(C)[C@H](Cc2nc3ccccc3[nH]2)C[C@H]1C(C)C	i
Cc1cccc(NC(=O)N2CCC(OC3CCN(S(C)(=O)=O)CC3)CC2)c1C	-10%
CCN(CC)CCCNC(=O)c1ccc2c(Cl)c3c(nc2c1)CCCC3	11µM*
CCOCCCNC(=O)c1cc2c(=O)n(C)c3ccccc3c2n1C	8%
Cc1c(/C=C(\C#N)C(=O)Nc2cccc(Cl)c2)c2ccccc2n1Cc1ccccc1Cl	3.2µM*
CC1=C[C@@H](CNC(=O)COc2ccccc2)[C@H](C(C)C)C[C@H]1CC(=O)NCc1cccnc1	i
COCC1CN(C(C)=O)CC12CCN(Cc1ccccc1C)CC2 (stereo not drawn)	-1%
COc1ccc(N2Cc3c(NCCOc4ccccc4)ncnc3N(C)CC2=O)cc1	-18%
O=C(c1ccccc1)N1CCC2(CC1)CC(N(Cc1ccc(F)cc1)C1CC1)CCO2 (stereo not drawn)	7.9µM*
Cc1ccc(-n2c3c(c(=O)[nH]c2=O)C(NS(=O)(=O)c2ccc(C)cc2)(C(F)(F)F)C(=O)N3)cc1 (stereo not drawn)	22%
COc1ccc(Cn2c3c(c(=O)n2Cc2ccccc2)CCN(Cc2cccnc2)C3)cc1	-4%
Cc1ccc(CN2CCC(CNC(=O)Nc3ccc(Cl)cc3)C2)cc1 (stereo not drawn)	i
COc1cc(-c2onc(C)c2C(=O)NCCCc2ccccc2)cc(OC)c1OC	11µM*
Cc1ccccc1C(=O)N1CCc2nc(C3CC3)nc(-c3ccc(O)cc3)c2CC1	8.9µM*
OCc1cccc(-c2ccc3ncc(Nc4ccc(OCCN5CCCC5)cc4)n3n2)c1	0.79µM*
CCn1cc(CN2CCCN(S(=O)(=O)c3ccccc3)CCC(=O)NCC2)c(C)n1	-18%
CN(C)C(=O)c1noc2c1CN(C(=O)C1COc3ccccc3C1)CC2 (stereo not drawn)	-8%
Cc1ccc(NC(=O)CCCn2nc(C)c3c(C)n(-c4ccccc4)nc3c2=O)cc1Cl	14%
CC(C)(C)CC(=O)NCC(c1ccc2c(c1)OCO2)N1CCN(c2ccccc2)CC1 (stereo not drawn)	7.1µM*
O=C(c1cccc(-n2cccn2)c1)N1CCOCC(O)(CN2CCCC2)C1 (stereo not drawn)	-23%
SMILES	Pf Dd2 inh
COc1ccc(N2CC3CCC(C2)N3Cc2ccccc2)cc1	-11%
COc1ccc(O[C@H]2COCCN(C(=O)c3ccc(OC)cc3)C2)cc1	-7%[44.1 µM]
CCOC(=O)c1c(NC(=O)c2ccc(F)cc2)sc2c1CCC(CC)C2 (stereo not drawn)	20%
COCCN1CCC(N2CCN(S(=O)(=O)c3ccc(C)cc3C)CC2)C1=O (stereo not drawn)	i
CCn1ncc(CN2CC[C@H](CNC(=O)COC)[C@H](N(C)C)C2)c1C	-10%
CCN1CCC(N[C@@H]2CC[C@@H]2NC(=O)CCCc2ccccc2)CC1	-25%
O=C(c1nc(-c2ccc(F)cc2)c2ccccn12)N1CCOCC1	13%[44.1 µM]
O=C(NCC(c1ccc2c(c1)OCO2)N1CCN(c2ccc(F)cc2)CC1)c1cccc([N+](=O)[O-])c1 (stereo not drawn)	-16%
CC(C)N1CCCC2(CCN(C(=O)C3(Cn4ccnc4)CC3)C2)C1=O (stereo not drawn)	-9%
COc1ccc(-c2nc(C(C)C)nc3c2CN([S+](=O)([O-])c2cccc(OC)c2)CC3)cc1	i
Cn1nccc1C(=O)N1CCC(Oc2nccnc2N2CCOCC2)C1 (stereo not drawn)	114%
O=C(c1ccc2ccccc2n1)N1CCN(C(=O)c2nnn3c2COC(c2ccccc2)C3)CC1 (stereo not drawn)	6.3µM*
CCC1(C(=O)NCc2ccc(OC(C)C)cc2)CCCCC(=O)N1 (stereo not drawn)	-9%
O=C(c1ccccc1)N1CCC2(C1)C(=NC1CCCCC1)NC(=O)N2c1cc(F)cc(F)c1 (stereo not drawn)	9%
Cc1ccsc1C(=O)N1CCC(c2nc(C3CCOCC3)no2)C1 (stereo not drawn)	16%
Clc1ccc(CNc2nc(-c3ccccc3)no2)cc1	11µM*
O=C(c1cccnc1)N1CCC(OC2CCN(Cc3ccccc3)CC2)CC1	-16%
c1ccc(-c2cnc(Nc3cncnc3)c3c2CCO3)cc1	-12%[44.1 µM]
COc1cccc(N2C(=O)NC(=NC3CCCC3)C23CCN(CC2CC2)C3)c1 (stereo not drawn)	-7%
Fc1ccc(CN2Cc3[nH]cnc3C[C@H]2c2nc(-c3ccc(F)c(Cl)c3)no2)cc1	11µM*
COC(=O)c1c(NC(=O)COc2cccc(C(F)(F)F)c2)sc2c1CCCC2	77%
NC(=O)[C@@H]1C[C@H](Oc2cccnc2)CN1C(=O)CN1CCCCCC1	-16%
CC(=O)N1CCN([C@H]2[C@@H]3OC[C@@H](O3)[C@@H](NCc3ccc(OC(F)(F)F)cc3)[C@@H]2O)CC1	4%
COC(=O)[C@@H]1Cc2ncn(C(C)C)c2CN1S(=O)(=O)c1cccc2cccnc12	-21%[44.1 µM]
Cc1ccc(NCc2cccn2-c2nnc(N3CCC(C(=O)NCc4ccccc4C)CC3)s2)cc1	i
SMILES	Pf Dd2 inh
Cc1cccc(CNC(=O)CN2CC(C)Sc3ccccc32)c1 (stereo not drawn)	-10%
Cc1cc(NC(=O)c2ccc3c(c2)N(Cc2cccc(Cl)c2)C(=O)c2ccccc2S3(=O)=O)ccc1Br	8.9µM*
CCOc1ccccc1NC(=O)CN(CCc1ccccc1)S(=O)(=O)c1ccc(C)cc1	11µM*
CC1=C(c2ccc(C)c(C)c2)S(=O)(=O)N=C1N1CCC(C(=O)N2CCC(C(N)=O)CC2)CC1	i
N#Cc1ccc(C(=O)N2C[C@@H]3C[C@H](C2)c2c(/C=C/c4ccc(Cl)cc4)ccc(=O)n2C3)cc1	i
COCC1CN(C2CCC2)CC12CCN(C(=O)C(C)C)CC2 (stereo not drawn)	-11%
COc1ccc(CCNC(=O)c2ccc3c(c2)N(Cc2ccccc2C)C(=O)c2ccccc2S3)cc1OC	i
Cc1c(CNCCCc2ccccc2)c(C(=O)O)c(C)n1Cc1ccc(Cl)cc1	8.9µM*
CCN1CCCC2(CCN(C(=O)CCc3n[nH]c(C)c3C)C2)C1=O (stereo not drawn)	-5%
CCOc1cc(-c2nc(C3CC(=O)N(c4ccc(F)cc4)C3)no2)cc(OCC)c1OCC (stereo not drawn)	i
FC(F)(F)CN1C2CCC1CN(c1ccc(C(F)(F)F)cn1)C2	27%
O=C(N[C@H]1CO[C@H]2[C@@H]1OC[C@@H]2n1nnnc1Oc1ccc(-n2ccnc2)cc1)c1ccc(C(F)(F)F)cc1	-22%
COc1cc(-c2nc(C3CC(=O)N(c4ccc(Cl)cc4)C3)no2)cc(OC)c1OC (stereo not drawn)	-22%
Cc1ccc(-c2nc3c(c(SCC(=O)N(C)c4ccccc4)n2)Cc2c(CO)cnc(C)c2O3)cc1	5.6µM*
COc1cc(-c2onc(C)c2C(=O)NC2Cc3ccccc3C2)cc(OC)c1OC	i
c1cc2nnc(C3CC3)n2nc1N1CCCC1	19%
Cc1cccc(NC(=O)c2ccc3c(c2)N(C)C2CCCCCN2C3=O)c1 (stereo not drawn)	i
